# Experimental data reported in PubChem BioAssay AID623911 (Vanderbilt High Throughput Screening Facility, 2012).
# About 770 (37%) of roughly 2,100 compounds were called active.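 Rule for the calls: active = by-eye trace score of 1 for enhancers or -1 for inhibitors, so actives lie on both sides (some results past the limit were not filed as active); inactive = score 0, or 3 fluorescent, or 4 baseline rise.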 This is one part of the list.
# Biological target: G protein-activated inward rectifier potassium channel 2 (Homo sapiens) + G protein-activated inward rectifier potassium channel 1 (Homo sapiens) (UniProt P48051+P48549)
# Test: GIRK1/2 thallium flux modulators, retest, confirmation, cell-based, HEK293 rmGlu8/hGIRK1/2, FluoZin-2 (AID 623911)
# Settings: HEK293 rmGlu8/hGIRK1/2, thallium flux FluoZin-2; actives lie on both sides; glutamate co-added at its EC20 level
# Chain of G protein-activated inward rectifier potassium channel 2 (Homo sapiens) + G protein-activated inward rectifier potassium channel 1 (Homo sapiens) (P48051 whole entry, looked up): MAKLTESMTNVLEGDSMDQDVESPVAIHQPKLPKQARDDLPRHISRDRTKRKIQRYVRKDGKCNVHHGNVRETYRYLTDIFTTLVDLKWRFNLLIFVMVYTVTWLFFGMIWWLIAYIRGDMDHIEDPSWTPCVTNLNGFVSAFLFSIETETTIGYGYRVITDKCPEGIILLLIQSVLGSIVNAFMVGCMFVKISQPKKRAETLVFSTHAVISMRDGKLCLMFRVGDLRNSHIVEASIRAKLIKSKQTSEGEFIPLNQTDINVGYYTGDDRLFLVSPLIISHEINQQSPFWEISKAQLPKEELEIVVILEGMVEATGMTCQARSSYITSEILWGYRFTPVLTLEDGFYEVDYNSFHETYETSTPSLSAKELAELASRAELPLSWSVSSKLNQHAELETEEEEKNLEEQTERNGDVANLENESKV
# Chain of G protein-activated inward rectifier potassium channel 2 (Homo sapiens) + G protein-activated inward rectifier potassium channel 1 (Homo sapiens) (P48549 whole entry, looked up): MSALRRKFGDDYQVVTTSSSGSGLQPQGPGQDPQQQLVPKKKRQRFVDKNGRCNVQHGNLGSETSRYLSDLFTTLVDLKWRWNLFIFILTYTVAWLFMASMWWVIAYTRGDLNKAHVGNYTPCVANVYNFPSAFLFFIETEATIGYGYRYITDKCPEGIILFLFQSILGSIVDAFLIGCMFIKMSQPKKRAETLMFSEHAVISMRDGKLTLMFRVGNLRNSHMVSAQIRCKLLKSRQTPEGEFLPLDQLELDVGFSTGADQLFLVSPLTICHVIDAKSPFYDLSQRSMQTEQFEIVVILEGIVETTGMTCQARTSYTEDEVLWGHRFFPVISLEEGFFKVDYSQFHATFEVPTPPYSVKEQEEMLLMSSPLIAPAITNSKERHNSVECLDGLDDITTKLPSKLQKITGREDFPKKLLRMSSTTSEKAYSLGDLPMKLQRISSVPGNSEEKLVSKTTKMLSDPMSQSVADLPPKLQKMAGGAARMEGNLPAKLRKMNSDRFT
row,Compound,manual score
1,CCOC(=O)c1c(-c2ccccc2)csc1NC(=S)NC,1 (active)
2,S=C(NCc1ccco1)N/N=C/c1ccc(Cl)cc1,0 (inactive)
3,Cc1ccc(NC(=O)C(c2ccccc2)C2CCCC2)cc1 (stereo not drawn),0 (inactive)
4,Cc1ccc(NCC(=O)Nc2cccc(S(=O)(=O)N(C)C)c2)c(Cl)c1,0 (inactive)
5,COc1ccc(C)cc1NC(=O)C(=O)NNC(=O)c1ccco1,1 (active)
6,CC(C)(C)c1ccc(CN2C3=NCCCN3c3ccccc32)cc1,-1 (active)
7,COCCCNCCCOc1ccc(Cl)cc1Br,0 (inactive)
8,Cc1cccc(NC(=S)N2CCC(C(=O)c3ccc(F)cc3)CC2)c1C,0 (inactive)
9,COc1ccc(N/C(C)=C2/C(=O)C(=O)N(CCO)C2c2ccc(Br)cc2)cc1 (stereo not drawn),0 (inactive)
10,O=S(=O)(Nc1ccc2nc(C(F)(F)F)[nH]c2c1)c1ccccc1,1 (active)
11,CCCOc1nc2c(c(=O)n(C)c(=O)n2C)n1Cc1cccc2ccccc12,-0.5 (inactive)
12,COc1ccccc1N1CCN(Cc2cc(Br)c(O)c3ncccc23)CC1,0.5 (inactive)
13,C=CCn1c(-c2cccs2)nc2ccccc21,0 (inactive)
14,CCOC(=O)Cn1c(=N)n(Cc2ccccc2F)c2ccccc21,-1 (active)
15,CN(C(=S)NC(=O)c1ccccc1Br)C1CCCCC1,1 (active)
16,Cc1ccc(-n2[nH]c(C)c(/C=N/c3ccccn3)c2=O)cc1,0 (inactive)
17,N/C(=N\OC(=O)Cc1ccccc1)c1ccc(Br)cc1,0 (inactive)
18,Cc1ccc(-c2cnc(NC(=O)CCC(=O)N3CCCCC3)n2C)cc1,0 (inactive)
19,C/C(=N\NC(=O)c1ccccc1)c1nc2ccccc2n1C,0 (inactive)
20,CCOC(=O)Cc1csc(NC(=S)NC(=O)c2ccccc2Br)n1,1 (active)
21,Cc1cccc(NC(=S)NC(=O)c2cc(-c3ccccc3)nc3ccccc23)c1,0 (inactive)
22,CCCn1nnnc1NC(=O)c1ccc2ccccc2c1,1 (active)
23,CCCCN(CCCC)C(=S)NC(=O)c1ccccc1Cl,1 (active)
24,COc1cc(NC(=O)c2ccc(C)cc2)c(OC)cc1NC(=O)CN1CCCCC1,0 (inactive)
25,O=C(O/N=C\c1ccc(N2CCCCC2)c([N+](=O)[O-])c1)c1c(F)cccc1F,0 (inactive)
26,CCOC(=S)NC(=O)c1sc2ccccc2c1Cl,1 (active)
27,CC(C)c1ccc2occ(-c3nn[nH]n3)c(=O)c2c1,0 (inactive)
28,COc1ccc(OC)c(Nc2ncnc3c2cnn3-c2cccc(C)c2)c1,0 (inactive)
